# Sampled rows, rich in hits. Any-hit rate of the full collection: about 20%.
# HCMV inh: qHTS Assay for inhibitors of the human cytomegalovirus (HCMV); HFF cells, HCMV-luciferase reporter, 72 h; stronger effect = lower value; activity change, negative = inhibition, % at 57.5 µM; 410,000 compounds, 4.5% hits; AID 1259415, 2018; in the data active = activity change below about -60%; inconclusive = no clear call, values can overlap the other calls; inactive = above about -39%
#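 Two-dose cell screen: HFF monolayers treated with compounds and infected with luciferase-expressing HCMV at 1 PFU/cell, 72 h at 37C, then lysed for luciferase measurement.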
# Shiga inhibitor: A qHTS for Small Molecule Inhibitors of Shiga Toxin; Vero cells, Shiga toxin protein synthesis inhibition reporter; inhibition, % at 38.7 µM; 290,000 compounds, 9.2% hits; in the data active = inhibition mostly above about 28%, no sharp cut-off; inactive = mostly below about 43%
# Cycloheximide cs: Cycloheximide Counterscreen for Small Molecule Inhibitors of Shiga Toxin. cell reporter, cycloheximide protein synthesis inhibition counterscreen. max response, %. 300,000 compounds, 12% hits. AID 2314, 2010; in the data active = max response mostly above about 13%, no sharp cut-off; inactive = mostly below about 14%; also: read at 38.3 µM for the half of the compounds with a filed dose
# Pf growth 96h: Primary qHTS for delayed death inhibitors of the malarial parasite plastid, 96 hour incubation; Potency, µM (highest dose often 28.7 µM), actives largely listed as inhibitors; AID 504834, 2011; P. falciparum luciferase reporter growth, 96 h; 320,000 compounds, 6.9% hits
#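 Luminescence readout: decreased luciferase signal marks inhibited growth of reporter-expressing P. falciparum in infected red cells (2% hematocrit, 0.05% parasitemia final), exposed to compound two generations (96 h, 37 C, 5% CO2).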
# Pf growth 48h: Primary qHTS for delayed death inhibitors of the malarial parasite plastid, 48 hour incubation | P. falciparum luciferase growth in erythrocytes, 48 h | Potency, µM (series often up to 28.7 µM), hits mostly inhibitors | 310,000 compounds, 5.9% hits | AID 504832, 2011
#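 Luminescence readout; reporter = integrated firefly luciferase in P. falciparum. RBC culture at 2% hematocrit, 0.1% parasitemia final, 37 C/5% CO2; decreased signal taken as growth inhibition.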
# A number is an active result; i = inactive; ? = inconclusive; nt = no result shown. Unless noted, calls follow the shape of the dose curve; as a rule, active = well fitted inhibition curve with a large enough effect; inconclusive = small, poorly fitted or top-dose-only effect, or another doubt; inactive = no such curve, though single readings can be large or run the other way.
SMILES,HCMV inh,Shiga inhibitor,Cycloheximide cs,Pf growth 96h,Pf growth 48h
COc1cc(C(=O)NC(C)CCn2cccn2)ccc1OC1CCN(C(C)=O)CC1 (centres undefined),i,i,i,?,i
CCc1noc2cc(-c3ccccc3)n(C)c(=O)c12,i,nt,nt,nt,nt
COCCNC(=O)[C@@]1(Cc2ccccc2)C=C[C@@H](C)N1C(C)=O,i,45.2,37.8,i,i
COc1cccc(C2Nc3ccccc3C(=O)N2O)c1O (centres undefined),i,i,i,i,i
COC(=O)c1cc(S(=O)(=O)NCc2cccc(Br)c2)c[nH]1,i,i,i,9.3µM,i
COc1ccc(OCC(O)CNC(=O)c2sccc2Cl)cc1 (centres undefined),i,i,20,i,i

# Screens from PubChem.
